# Measured values taken from PubChem BioAssay (EPA / NIEHS).
# Inconclusive results are not listed. Activity calls are given as the source filed them. The calls were made as follows: active = hit-call score of the fitted dose curve at least 0.9, where 1 is the maximum; inconclusive = response in the unintended direction; inactive = score below 0.9.
# Target: human Ephrin type-A Receptor 1 (EphA1), EPHA1 (gene 2041) (UniProt P21709)
# Assay: NVS_ENZ_hEphA1: NovaScreen (NVS) Enzymatic Assay for human Ephrin type-A Receptor 1 (EphA1) (AID 2283158)
# Experimental: NVS_ENZ_hEphA1 is a biochemical, single-readout assay that uses extracted gene-proteins in a cell-free assay. Measurements were taken 1 hour after chemical dosing in a 384-well plate.NVS_ENZ_hEphA1 is one of one assay component(s) measured or calculated from the NVS_ENZ_hEphA1 assay. It is designed to make measurements of enzyme activity, a form of enzyme reporter, as detected with fluorescence intensity signals by Fluorescence and electrophoretic mobility shift technology.Data from the assay component NVS_ENZ_hEphA1 was analyzed into 1 assay endpoint. This assay endpoint, NVS_ENZ_hEphA1, was analyzed in the positive analysis fitting direction relative to DMSO as the negative control and baseline of activity. Using a type of enzyme reporter, loss-of-signal activity can be used to understand changes in the enzymatic activity as they relate to the gene EPHA1. Furthermore, this assay endpoint can be referred to as a primary readout, because this assay has produced multiple assay endpoints where this one serves a enzymatic activity function. To generalize the intended target to other relatable targets, this assay endpoint is annotated to the kinase intended target family, where the subfamily is receptor tyrosine kinase.
# Binding assays used specific radioligands (tritiated, iodinated) with non-radioactive competitive displacement ligands in agonist or antagonist protocols (as indicated) and various reference compounds and inhibitors to titrate specific binding to receptors and transporters. Most enzyme assays (CYPs, kinases, phosphatases, proteases, HDACs) used recombinant protein and specific substrates (fluorescence mostly, some colorimetric and radioactive) and inhibitors, followed by a biochemical separation of substrate and product. All assays for the biochemical HTS were initially run in duplicate at a single concentration (10 uM for CYP450 assays and 25 uM for all others). Assay-chemical combinations meeting a pre-defined threshold (e.g., 30% inhibition and other criteria defined below) were then run in singleton concentration-response format with maximum concentration of 20 uM for CYPs and 50 uM for all others. Each assay was run with positive and negative controls, and concurrent controls on every plate. The follow-up (secondary) screen tested active chemical-pairs in concentration series, as well as a few additional assays not tested in the primary screen, some selected negative inactives, and several cases re-run in the concentration series for confirmatory purposes.
# human Ephrin type-A Receptor 1 (EphA1), EPHA1 (gene 2041), sequence (P21709 whole entry, looked up): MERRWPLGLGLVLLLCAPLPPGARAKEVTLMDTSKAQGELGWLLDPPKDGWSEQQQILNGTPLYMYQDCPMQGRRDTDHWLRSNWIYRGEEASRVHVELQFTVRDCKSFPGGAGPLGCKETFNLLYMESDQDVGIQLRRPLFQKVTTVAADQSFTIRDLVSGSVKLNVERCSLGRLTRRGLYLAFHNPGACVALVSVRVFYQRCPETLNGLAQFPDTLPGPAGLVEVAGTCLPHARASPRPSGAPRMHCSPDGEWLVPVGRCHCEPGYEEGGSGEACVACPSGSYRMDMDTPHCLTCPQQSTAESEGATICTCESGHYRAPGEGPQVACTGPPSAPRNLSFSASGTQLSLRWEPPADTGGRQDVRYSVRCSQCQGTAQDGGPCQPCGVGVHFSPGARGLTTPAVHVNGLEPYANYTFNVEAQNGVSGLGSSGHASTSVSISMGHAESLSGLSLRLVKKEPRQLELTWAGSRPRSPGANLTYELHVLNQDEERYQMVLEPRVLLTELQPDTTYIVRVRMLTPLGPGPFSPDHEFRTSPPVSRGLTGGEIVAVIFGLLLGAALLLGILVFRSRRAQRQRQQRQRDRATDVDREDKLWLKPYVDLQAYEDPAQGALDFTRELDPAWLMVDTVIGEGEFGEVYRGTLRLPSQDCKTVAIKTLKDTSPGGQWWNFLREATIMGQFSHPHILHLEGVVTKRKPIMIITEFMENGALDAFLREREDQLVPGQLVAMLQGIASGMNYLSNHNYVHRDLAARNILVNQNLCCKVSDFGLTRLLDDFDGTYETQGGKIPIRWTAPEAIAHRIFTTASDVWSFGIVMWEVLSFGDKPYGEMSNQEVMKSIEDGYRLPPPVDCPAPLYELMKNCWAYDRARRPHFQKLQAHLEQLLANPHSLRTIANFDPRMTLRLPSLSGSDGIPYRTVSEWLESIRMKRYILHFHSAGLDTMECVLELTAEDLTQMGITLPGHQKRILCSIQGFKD
Structure (SMILES),outcome,AC50
CCOc1ccc(NC(=O)CC(C)=O)cc1,inactive,–
CC(=O)C(C)O (configuration not stated),inactive,–
c1ccc2cc(Nc3ccc(Nc4ccc5ccccc5c4)cc3)ccc2c1,inactive,–
CC(C)(N=C=O)c1cccc(C(C)(C)N=C=O)c1,inactive,–
OCCCCC(O)CO (configuration not stated),–,5.49 µM (active)
CCN(CC)C(=O)N(CC)CC,–,25 µM (active)
C=CC(=O)OCCCC,inactive,–
Cc1ncc([N+](=O)[O-])n1CCO,–,11.7 µM (active)
C=C(C)C(=O)OCCOCCOCCOCCOC(=O)C(=C)C,–,35.3 µM (active)
CCCCSCCCC,inactive,–
CCC(C)c1cc([N+](=O)[O-])cc([N+](=O)[O-])c1OC(=O)OC(C)C (configuration not stated),–,14 µM (active)
COCCOC(=O)c1ccccc1C(=O)OCCOC,inactive,–
